GoLoco inh red: RGS12 GoLoco-Gai1 interaction inhibition | P63096 | Gai1:RGS12 GoLoco peptide FP, rhodamine, 10 min | Potency, µM (doses to about 61.6 µM), without a hit: at the top dose activity, negative = inhibition, hits mostly inhibitors | hit rate 0.44% among 230,000; active means well fitted inhibition curve with a large enough effect, not every such curve was filed as active; inactive means no such curve, though single readings can be large or run the other way; further: nearly all actives have a fitted effect of over 30% in size
RECQ1 helicase: RECQ1 (human) helicase inhibition | P46063 | AID 2549 | RECQ1 DNA unwinding, red fluorescence kinetic read | hit rate 0.54% among 240,000 | Potency, µM (series often up to 57.3 µM), for inactives: at the highest dose activity, negative = inhibition, hits mostly inhibitors;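 further: plate controls were vehicle for no effect and no enzyme for full effect; nearly all actives have a fitted effect of over 30% in size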
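50 nM RECQ1T1 preincubated 15 min with compound in Tris pH 8.0 buffer with MgCl2, DTT, Tween-20 and 2.5 ug/ml poly(dI-dC); started with 200 nM TAMRA/BHQ-2 forked duplex and 2 mM ATP. Unwinding read as fluorescence (525/598 nm), two reads 2 h apart.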
BLM inh: inhibitors of human Bloom syndrome helicase BLM. P54132. recombinant BLM DNA unwinding, fluorescence dequenching. Potency, µM (series often up to 56.1 µM), without a hit: at the top dose activity change, negative = inhibition, hits mostly inhibitors. hit rate 0.2% among 350,000. AID 2528;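 further: plate controls were vehicle for no effect and no enzyme for full effect; nearly all actives have a fitted effect of over 35% in size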
L3MBTL1 inh: inhibitors of human L3MBTL1. Potency, µM (titrated, usually from 57.1 µM), for inactives: top-dose activity, negative = inhibition, actives largely listed as inhibitors. Q9Y468. hit rate 0.66% among 230,000. AlphaScreen L3MBTL1–H3K9me1 peptide binding; further: nearly all actives have a fitted effect of over 60% in size
Target sequence (Q9Y468 whole entry, looked up): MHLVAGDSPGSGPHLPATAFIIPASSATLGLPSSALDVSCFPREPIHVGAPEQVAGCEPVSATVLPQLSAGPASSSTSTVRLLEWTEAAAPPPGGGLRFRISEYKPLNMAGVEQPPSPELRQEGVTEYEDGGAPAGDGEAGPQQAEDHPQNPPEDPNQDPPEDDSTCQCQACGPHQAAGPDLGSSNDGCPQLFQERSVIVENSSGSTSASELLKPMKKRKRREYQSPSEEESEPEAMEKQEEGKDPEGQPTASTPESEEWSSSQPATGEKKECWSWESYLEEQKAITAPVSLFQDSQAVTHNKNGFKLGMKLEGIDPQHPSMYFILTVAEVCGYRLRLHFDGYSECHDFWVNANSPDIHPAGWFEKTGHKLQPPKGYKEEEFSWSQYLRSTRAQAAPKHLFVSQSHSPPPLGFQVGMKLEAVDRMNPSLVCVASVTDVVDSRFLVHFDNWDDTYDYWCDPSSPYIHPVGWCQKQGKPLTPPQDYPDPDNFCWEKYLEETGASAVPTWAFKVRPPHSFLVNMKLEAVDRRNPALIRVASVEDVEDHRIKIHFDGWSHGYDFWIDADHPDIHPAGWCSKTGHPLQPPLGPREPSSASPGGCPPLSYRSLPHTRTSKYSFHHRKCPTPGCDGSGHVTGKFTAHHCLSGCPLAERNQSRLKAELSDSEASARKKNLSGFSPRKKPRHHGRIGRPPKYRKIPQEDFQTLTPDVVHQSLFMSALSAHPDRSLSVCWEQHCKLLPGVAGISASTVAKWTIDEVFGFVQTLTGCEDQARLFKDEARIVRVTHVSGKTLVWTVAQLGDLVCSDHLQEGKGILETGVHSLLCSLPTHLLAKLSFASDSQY
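L3MBTL1 50 nM + b-AHA-H3(1-15)K9me1 75 nM, 30 min RT; compound added, 30 min RT; streptavidin donor/Ni-chelate acceptor beads 10 ug/mL each final, 30 min RT dark; AlphaScreen read.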
APE1 inh: APE1 (human) endonuclease inhibition | AID 2517 | recombinant APE1, TAMRA/BHQ-2 abasic DNA cleavage fluorescence | P27695 | hit rate 0.35% among 350,000 | Potency, µM (highest dose often 65.8 µM), without a hit: at the top dose activity change, negative = inhibition, most hits filed as inhibitors;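 further: plate controls were vehicle for no effect and reference inhibitor for full effect; nearly all actives have a fitted effect of over 55% in size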
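Activity was derived from the fluorescence gain between first and third kinetic reads (60 s intervals, ex 525/em 598 nm) after 50 nM THF-abasic TAMRA/BHQ-2 duplex was added to 0.75 nM APE1 preincubated 15 min with compound.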
KDM4E inh: JMJD2E (human) inhibition; B2RXH2; JMJD2E catalytic domain, FDH-coupled NADH fluorescence (FDH is formaldehyde dehydrogenase); hit rate 1.6% among 230,000; Potency, µM (top dose mostly 57.1 µM), inactives show top-dose activity change, negative = inhibition, usual class: inhibitors; AID 2147; active means well fitted inhibition curve with a large enough effect, not every such curve was filed as active; inconclusive means small, poorly fitted or top-dose-only effect, or another doubt; inactive means no such curve, though single readings can be large or run the other way;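 further: 0% = wells with enzyme and -100% = buffer wells without enzyme; nearly all actives have a fitted effect of over 50% in size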
Numbers without * were called inactive; i = inactive; ? = inconclusive; . = no result shown; [ ] = another dose, or the depositor's remark. The full list was thinned out, with hits kept by preference. Unless noted, the call rests on the fitted dose curve; in most records, active means well fitted curve in the direction sought with a large enough effect; inconclusive means small, poorly fitted or top-dose-only effect, or another doubt; inactive means no such curve, though single readings can be large; an effect the other way counts as inactive or inconclusive. Unless noted, on the % scale 0 is the no-effect control and ±100 the full control effect; potency means the concentration at half of the fitted maximal effect.

SMILES	GoLoco inh red	RECQ1 helicase	BLM inh	L3MBTL1 inh	APE1 inh	KDM4E inh
N#Cc1c(-c2ccc(OCCOCCOCCNC(=O)CCCC[C@@H]3SC[C@@H]4NC(=O)N[C@@H]43)cc2)no[n+]1[O-]	.	.	.	.	-6%	.
Cc1cccc(N=Nc2ccc(O)c3ncccc23)c1	4%	i	1%	20µM*	-7%	-7%
Cc1onc(-c2ccccc2)c1C(=O)NNC(=O)c1ccccc1Br	.	.	.	-1%	2%	.
CC1=CN2C(=N)/C(=C/c3ccco3)C(=O)N=C2S1	9%	-26%	-7%	-8%	7%	-5%
S=c1[nH]nc(-c2ccccn2)n1/N=C/c1cccs1	3%	-3%	0%	28µM*	5%	5%
CCOc1cc(/C=C2\SC(=S)N(Nc3ccccc3)C2=O)ccc1O	318%	25µM*	-22%	?	?	4%
COc1cc(OC)cc(C(=O)NCC(=O)OCC(=O)/C=C2/N(C)c3ccccc3C2(C)C)c1	48%	-26%	-25%	?	-8%	?
COc1ccc(OC2C=CC(c3ccccc3)OC2CO)cc1 (stereo not drawn)	.	11%[11.5 µM]	-1%[12.4 µM]	.	?	.
CC(=O)c1cccc(Oc2cc(NN3CCCCC3)c([N+](=O)[O-])cc2[N+](=O)[O-])c1	.	.	-3%	-25%	14%	.
O=C(NN1C(=O)/C(=C/c2ccc(O)c(O)c2)SC1=S)c1ccccc1	.	.	-29%	?	12%	.
Fc1cccc(Cl)c1CNc1ccc(N2CCCC2)cc1	-14%	-5%	-2%	?	-1%	11µM*
C[C@@](Cc1ccccc1)(NC(=O)CN)c1ccccc1	5%	?	-10%	.	.	0%
Oc1ccc(Nc2nc3ccccc3nc2Nc2ccc(O)cc2)cc1	2.5µM*	?	-16%	.	?	-18%
Cc1nc2sc(-c3ccccc3)cc2c(=O)n1N	-8%	-4%	1%	7%	-1%	?
O=C(O)C1Nc2c(C(=O)N3CCOCC3)cccc2C2C=CCC12 (stereo not drawn)	-26%	-17%	-2%	3.5µM*	?	?
CCOc1ccc(CN(C(=O)/C=C/c2ccco2)C2CCS(=O)(=O)C2)cc1 (stereo not drawn)	.	.	-10%	.	3%	.
COc1ccc(-n2c(C)cc(C=O)c2C)cc1Cl	12%	-11%	-5%	-17%	1%	-8%
Cc1cc(C)c2c(=O)n(CC(=O)NCCCN3CCN(c4ccccc4F)CC3)sc2n1	20µM*	-3%	2%	-2%	-6%	28µM*
O=C(CSc1nnc(-c2cccc(S(=O)(=O)N3CCCC3)c2)n1-c1ccccc1)Nc1ccc(F)cc1	.	.	.	.	12%	.
Oc1cccc2ccc(/C=C/c3c(F)cccc3Cl)nc12	-6%	i	-5%	-10%	12%	28µM*
Cc1ccc(-n2c(C)cc(/C=N/Nc3ccc([N+](=O)[O-])cn3)c2C)cc1	3.5µM*	-9%	-4%	0%	-2%	3%
CCCCc1ccc(C2C(C#N)=C(N)SC(N)=C2C#N)s1	199%	22µM*	-21%	-13%	13%	-29%
CC1CN(Cc2c(O)ccc3c2oc(=O)c2ccccc23)CC(C)O1 (stereo not drawn)	-8%	-6%	-3%	.	-10%	28µM*
O=C1c2ccccc2C(=O)N1/N=C/c1ccc(O)c(O)c1	-11%	-28%	-7%	?	?	16µM*
COc1ccc(C2CC(=O)c3cnc4c(-c5ccccc5)c(C)nn4c3C2)cc1OC (stereo not drawn)	.	.	-9%	.	.	.
Cc1ccc(Cl)cc1N1CCN(C(=O)c2cnc(N3CCOCC3)c3ccccc23)CC1	.	.	0%	.	.	.
O=c1c2ccccc2nc(/C=C/c2cccnc2)n1CCc1ccccc1	0%	-8%	-8%	.	-4%	16µM*
Oc1cccc(O)c1O	-30%	6.3µM*	-10%	.	1.3µM*	.
